Unmarked numbers belong to inactive results.
Tests used:
Test in all cases: log2 ratio of Biotin-Ahx-Ub-VS probe labelling (fragment/DMSO); higher = less target engagement (more negative = stronger competition), active = hit call of the paper (q ≤ 0.05, log2 ratio ≤ -1)
Settings in all cases: compound concentration: 200 uM; treatment time: 3 h
USP42 = target: T1, USP42 (UniProt Q9H9J4)
T1 sequence (whole entry): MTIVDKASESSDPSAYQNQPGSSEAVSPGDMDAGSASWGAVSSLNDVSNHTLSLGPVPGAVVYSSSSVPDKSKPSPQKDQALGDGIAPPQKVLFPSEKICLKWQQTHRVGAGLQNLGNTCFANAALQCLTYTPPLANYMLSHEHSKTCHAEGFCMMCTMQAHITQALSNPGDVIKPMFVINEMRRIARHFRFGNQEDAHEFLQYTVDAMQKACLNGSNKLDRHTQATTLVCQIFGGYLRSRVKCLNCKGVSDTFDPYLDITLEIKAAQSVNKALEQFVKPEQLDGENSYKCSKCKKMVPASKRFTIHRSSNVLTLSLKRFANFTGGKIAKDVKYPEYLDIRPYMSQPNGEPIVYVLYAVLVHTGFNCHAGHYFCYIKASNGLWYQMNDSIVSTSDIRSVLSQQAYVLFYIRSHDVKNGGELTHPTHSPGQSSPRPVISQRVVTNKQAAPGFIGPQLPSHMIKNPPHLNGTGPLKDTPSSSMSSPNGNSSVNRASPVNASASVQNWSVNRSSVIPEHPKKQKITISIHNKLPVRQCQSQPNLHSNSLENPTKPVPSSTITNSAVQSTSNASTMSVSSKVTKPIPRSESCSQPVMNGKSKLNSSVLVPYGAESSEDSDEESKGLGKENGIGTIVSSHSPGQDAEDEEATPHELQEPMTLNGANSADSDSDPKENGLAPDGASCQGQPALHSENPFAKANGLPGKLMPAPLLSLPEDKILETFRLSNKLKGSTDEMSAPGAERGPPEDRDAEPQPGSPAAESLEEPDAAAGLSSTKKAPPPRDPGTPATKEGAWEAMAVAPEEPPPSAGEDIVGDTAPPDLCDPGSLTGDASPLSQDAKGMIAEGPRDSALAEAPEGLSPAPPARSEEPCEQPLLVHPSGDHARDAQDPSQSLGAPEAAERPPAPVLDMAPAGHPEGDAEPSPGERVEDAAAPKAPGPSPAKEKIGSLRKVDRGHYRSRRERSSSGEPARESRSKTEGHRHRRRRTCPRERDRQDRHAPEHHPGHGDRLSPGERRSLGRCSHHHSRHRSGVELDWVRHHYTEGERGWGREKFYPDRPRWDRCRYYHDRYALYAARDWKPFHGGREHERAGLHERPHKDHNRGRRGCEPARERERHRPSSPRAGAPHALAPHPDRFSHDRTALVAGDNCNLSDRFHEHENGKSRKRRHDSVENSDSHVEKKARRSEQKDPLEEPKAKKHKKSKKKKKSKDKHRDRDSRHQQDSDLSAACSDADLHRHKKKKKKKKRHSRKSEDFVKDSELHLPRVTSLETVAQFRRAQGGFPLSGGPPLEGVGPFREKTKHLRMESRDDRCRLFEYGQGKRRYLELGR
Method in brief: (§1)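 Triplicate samples of HEK293T lysate, 495 µg each, received fragment at 200 µM or vehicle for 3 h, followed by Biotin-Ahx-Ub-VS (0.5 µM final) for 1 h. After NeutrAvidin enrichment of labelled DUBs and LysC/trypsin digestion, peptides were run by diaPASEF LC-MS/MS. The values are average log2 fragment/vehicle ratios from global-median-normalised Spectronaut label-free quantities, tested by unpaired t-test on proteins having ≥2 unique peptides.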

USP46 = USP46 (UniProt P62068)
Chain of USP46 (P62068 whole entry): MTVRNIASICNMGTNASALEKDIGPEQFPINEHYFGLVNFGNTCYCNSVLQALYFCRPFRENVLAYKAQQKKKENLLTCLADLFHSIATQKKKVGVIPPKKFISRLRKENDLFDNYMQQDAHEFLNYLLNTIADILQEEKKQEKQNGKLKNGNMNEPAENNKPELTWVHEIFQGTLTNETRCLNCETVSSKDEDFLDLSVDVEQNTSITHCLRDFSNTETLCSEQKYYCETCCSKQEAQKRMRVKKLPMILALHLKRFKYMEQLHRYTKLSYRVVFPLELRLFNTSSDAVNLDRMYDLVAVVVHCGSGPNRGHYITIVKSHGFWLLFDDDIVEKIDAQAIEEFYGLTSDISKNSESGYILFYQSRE
Method in brief: as §1

USP47 = target: T2, USP47 (UniProt Q96K76)
T2 sequence (whole entry): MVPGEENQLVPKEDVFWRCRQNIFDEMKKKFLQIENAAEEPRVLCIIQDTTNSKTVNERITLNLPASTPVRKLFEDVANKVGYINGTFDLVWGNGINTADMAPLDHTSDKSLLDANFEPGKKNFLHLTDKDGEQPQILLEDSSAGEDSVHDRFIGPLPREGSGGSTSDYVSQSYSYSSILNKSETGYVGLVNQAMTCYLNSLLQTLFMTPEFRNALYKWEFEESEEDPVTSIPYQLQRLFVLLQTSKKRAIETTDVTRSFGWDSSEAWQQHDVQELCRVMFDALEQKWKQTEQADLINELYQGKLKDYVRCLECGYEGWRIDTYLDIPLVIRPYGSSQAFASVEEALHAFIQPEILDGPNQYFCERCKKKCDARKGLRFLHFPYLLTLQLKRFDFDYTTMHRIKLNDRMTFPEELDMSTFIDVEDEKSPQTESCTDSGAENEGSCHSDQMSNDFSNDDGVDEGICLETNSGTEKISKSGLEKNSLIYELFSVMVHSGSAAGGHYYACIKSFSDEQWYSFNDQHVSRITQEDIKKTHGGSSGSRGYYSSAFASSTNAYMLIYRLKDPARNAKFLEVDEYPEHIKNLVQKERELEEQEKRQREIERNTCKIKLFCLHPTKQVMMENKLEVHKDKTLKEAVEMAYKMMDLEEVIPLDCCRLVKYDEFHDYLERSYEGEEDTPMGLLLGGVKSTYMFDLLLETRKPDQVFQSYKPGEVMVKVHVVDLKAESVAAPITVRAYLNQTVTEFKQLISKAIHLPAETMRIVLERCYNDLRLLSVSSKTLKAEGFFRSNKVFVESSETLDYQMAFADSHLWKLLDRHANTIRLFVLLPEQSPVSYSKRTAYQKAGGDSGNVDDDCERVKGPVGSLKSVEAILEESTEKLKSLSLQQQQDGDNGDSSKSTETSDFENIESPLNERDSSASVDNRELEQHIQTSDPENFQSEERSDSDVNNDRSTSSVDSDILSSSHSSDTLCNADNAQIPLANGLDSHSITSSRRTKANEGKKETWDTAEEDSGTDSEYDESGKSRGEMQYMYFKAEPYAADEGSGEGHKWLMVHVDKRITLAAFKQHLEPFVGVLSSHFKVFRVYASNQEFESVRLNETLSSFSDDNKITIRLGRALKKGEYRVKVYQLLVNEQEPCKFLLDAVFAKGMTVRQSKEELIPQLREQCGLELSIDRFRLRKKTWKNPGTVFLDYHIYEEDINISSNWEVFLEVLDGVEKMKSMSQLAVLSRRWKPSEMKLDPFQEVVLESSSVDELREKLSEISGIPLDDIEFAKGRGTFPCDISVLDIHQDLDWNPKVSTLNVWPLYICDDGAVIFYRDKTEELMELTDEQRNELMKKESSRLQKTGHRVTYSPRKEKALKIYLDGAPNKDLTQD
Method in brief: as §1

USP48 = target: T3, USP48 (UniProt Q86UV5)
T3 sequence (whole entry): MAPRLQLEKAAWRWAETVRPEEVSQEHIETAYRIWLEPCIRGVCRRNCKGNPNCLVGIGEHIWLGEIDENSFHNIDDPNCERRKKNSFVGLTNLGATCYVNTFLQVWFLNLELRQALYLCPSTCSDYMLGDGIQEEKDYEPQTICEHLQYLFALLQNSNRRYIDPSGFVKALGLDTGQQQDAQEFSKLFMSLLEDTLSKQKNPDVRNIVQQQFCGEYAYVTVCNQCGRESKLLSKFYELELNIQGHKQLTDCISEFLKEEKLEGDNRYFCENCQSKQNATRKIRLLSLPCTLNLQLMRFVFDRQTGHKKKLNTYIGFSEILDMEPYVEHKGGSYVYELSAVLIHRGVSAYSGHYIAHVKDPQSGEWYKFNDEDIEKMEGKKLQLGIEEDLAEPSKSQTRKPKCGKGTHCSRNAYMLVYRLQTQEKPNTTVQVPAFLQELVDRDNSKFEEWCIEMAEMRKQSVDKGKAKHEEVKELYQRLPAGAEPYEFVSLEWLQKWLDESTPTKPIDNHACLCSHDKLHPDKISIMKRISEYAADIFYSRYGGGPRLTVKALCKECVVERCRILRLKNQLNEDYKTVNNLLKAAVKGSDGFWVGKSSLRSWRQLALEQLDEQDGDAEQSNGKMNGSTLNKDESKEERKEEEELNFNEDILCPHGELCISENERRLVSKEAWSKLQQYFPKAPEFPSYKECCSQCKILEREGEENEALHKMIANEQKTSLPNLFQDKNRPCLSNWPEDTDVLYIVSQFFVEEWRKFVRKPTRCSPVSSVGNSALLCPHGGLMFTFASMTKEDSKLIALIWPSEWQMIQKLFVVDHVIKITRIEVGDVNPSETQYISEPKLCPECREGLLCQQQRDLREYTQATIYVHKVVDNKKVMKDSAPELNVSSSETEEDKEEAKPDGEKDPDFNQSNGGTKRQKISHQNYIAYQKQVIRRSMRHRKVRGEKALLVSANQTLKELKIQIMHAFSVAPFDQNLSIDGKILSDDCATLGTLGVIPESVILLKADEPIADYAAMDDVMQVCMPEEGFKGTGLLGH
Method in brief: as §1

USP5 = target: T4, USP5 (UniProt P45974)
T4 sequence (whole entry): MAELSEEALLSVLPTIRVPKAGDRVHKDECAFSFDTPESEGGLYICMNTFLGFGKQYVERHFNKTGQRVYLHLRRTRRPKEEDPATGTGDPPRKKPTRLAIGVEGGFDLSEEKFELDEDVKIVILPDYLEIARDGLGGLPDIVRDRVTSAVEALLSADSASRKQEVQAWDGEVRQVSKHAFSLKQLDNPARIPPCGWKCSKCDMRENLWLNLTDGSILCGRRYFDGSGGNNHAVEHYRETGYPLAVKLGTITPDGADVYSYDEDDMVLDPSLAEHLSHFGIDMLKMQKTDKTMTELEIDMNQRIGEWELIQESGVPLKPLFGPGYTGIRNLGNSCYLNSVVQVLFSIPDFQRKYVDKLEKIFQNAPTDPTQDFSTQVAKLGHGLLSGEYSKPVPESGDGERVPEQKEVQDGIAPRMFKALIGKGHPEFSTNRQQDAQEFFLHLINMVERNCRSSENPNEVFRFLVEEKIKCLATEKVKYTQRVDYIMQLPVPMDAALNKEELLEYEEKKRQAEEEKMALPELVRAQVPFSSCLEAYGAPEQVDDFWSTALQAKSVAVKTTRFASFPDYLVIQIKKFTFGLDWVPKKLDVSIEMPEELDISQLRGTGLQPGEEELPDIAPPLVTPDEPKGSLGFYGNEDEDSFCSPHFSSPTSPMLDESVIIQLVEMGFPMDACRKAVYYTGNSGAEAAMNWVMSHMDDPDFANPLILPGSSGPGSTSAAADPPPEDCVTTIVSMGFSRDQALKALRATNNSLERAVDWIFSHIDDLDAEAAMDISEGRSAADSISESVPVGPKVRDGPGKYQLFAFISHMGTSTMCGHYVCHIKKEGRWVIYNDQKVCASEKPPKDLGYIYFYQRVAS
Method in brief: as §1

USP54 = USP54 (UniProt Q70EL1)
Chain of USP54 (Q70EL1 whole entry): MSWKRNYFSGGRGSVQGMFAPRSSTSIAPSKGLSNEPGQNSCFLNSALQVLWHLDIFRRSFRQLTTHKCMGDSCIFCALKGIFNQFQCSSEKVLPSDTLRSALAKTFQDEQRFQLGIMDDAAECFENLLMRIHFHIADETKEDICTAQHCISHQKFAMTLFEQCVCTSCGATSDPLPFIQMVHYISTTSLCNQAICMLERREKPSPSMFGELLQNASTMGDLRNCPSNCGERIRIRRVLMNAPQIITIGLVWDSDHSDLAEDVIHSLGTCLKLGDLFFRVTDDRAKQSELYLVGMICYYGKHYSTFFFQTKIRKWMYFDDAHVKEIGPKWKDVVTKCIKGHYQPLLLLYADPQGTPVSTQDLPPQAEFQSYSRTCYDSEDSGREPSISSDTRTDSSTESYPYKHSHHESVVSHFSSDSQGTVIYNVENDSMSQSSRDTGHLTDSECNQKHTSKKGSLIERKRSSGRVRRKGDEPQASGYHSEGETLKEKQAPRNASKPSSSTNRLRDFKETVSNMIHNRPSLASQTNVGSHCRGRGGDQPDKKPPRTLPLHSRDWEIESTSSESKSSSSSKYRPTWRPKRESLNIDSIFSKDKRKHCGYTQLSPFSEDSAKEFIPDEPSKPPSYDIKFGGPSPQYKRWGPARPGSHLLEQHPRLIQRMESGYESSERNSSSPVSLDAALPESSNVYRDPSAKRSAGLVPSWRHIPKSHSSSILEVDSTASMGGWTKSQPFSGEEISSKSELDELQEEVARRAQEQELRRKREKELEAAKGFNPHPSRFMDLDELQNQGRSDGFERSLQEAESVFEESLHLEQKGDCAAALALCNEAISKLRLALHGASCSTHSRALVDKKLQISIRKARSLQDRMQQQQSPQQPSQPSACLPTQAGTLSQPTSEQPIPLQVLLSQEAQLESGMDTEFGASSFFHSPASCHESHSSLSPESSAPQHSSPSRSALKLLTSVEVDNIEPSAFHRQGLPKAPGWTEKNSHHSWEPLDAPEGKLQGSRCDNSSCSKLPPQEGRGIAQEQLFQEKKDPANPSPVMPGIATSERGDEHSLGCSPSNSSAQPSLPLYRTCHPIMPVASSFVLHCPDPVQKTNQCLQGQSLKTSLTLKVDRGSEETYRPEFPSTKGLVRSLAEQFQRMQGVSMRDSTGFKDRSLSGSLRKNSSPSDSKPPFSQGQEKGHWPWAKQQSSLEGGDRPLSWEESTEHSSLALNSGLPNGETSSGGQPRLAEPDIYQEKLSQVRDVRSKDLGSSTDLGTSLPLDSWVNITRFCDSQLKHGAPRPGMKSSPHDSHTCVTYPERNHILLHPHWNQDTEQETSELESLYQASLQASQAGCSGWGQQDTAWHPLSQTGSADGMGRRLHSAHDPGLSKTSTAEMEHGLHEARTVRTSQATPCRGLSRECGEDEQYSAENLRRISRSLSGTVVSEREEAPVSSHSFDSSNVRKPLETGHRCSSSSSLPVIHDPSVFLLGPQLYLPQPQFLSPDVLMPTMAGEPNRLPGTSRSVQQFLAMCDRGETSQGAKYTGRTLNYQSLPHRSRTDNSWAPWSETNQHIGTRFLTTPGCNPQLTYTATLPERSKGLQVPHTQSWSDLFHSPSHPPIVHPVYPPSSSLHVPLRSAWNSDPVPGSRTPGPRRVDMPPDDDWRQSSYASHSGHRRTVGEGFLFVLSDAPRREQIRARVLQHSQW
Method in brief: as §1

USP7 = USP7 (UniProt Q93009)
Chain of USP7 (Q93009 whole entry, looked up): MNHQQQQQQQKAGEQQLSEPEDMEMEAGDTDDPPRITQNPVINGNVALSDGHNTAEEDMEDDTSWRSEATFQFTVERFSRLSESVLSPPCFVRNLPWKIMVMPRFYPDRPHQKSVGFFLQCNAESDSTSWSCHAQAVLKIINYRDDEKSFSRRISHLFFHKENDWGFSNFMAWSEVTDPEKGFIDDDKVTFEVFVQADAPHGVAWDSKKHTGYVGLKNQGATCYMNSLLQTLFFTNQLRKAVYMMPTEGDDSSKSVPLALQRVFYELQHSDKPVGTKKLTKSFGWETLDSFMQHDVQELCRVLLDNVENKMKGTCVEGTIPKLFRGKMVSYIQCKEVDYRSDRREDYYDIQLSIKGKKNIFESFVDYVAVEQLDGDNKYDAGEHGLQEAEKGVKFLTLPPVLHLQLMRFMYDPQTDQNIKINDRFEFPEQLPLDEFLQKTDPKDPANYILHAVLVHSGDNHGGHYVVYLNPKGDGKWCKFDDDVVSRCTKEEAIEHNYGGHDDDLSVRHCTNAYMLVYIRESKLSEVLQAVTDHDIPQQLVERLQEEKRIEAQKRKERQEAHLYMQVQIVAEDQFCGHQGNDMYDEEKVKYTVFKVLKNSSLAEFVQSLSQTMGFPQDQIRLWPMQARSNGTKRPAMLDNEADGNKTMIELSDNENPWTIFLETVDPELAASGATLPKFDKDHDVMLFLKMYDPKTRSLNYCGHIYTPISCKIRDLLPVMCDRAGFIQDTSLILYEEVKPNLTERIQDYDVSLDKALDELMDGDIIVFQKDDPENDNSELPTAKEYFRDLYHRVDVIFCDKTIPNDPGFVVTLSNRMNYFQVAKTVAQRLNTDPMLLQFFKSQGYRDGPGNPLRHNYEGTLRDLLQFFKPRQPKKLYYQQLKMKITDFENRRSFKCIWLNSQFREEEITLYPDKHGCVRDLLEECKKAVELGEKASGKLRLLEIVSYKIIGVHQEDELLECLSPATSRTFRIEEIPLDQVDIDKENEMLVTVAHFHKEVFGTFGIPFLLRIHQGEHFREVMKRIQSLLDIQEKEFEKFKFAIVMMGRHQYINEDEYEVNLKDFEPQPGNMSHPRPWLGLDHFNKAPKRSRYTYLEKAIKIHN
Method in brief: as §1

USP8 = target: T5, USP8 (UniProt P40818)
T5 sequence (whole entry): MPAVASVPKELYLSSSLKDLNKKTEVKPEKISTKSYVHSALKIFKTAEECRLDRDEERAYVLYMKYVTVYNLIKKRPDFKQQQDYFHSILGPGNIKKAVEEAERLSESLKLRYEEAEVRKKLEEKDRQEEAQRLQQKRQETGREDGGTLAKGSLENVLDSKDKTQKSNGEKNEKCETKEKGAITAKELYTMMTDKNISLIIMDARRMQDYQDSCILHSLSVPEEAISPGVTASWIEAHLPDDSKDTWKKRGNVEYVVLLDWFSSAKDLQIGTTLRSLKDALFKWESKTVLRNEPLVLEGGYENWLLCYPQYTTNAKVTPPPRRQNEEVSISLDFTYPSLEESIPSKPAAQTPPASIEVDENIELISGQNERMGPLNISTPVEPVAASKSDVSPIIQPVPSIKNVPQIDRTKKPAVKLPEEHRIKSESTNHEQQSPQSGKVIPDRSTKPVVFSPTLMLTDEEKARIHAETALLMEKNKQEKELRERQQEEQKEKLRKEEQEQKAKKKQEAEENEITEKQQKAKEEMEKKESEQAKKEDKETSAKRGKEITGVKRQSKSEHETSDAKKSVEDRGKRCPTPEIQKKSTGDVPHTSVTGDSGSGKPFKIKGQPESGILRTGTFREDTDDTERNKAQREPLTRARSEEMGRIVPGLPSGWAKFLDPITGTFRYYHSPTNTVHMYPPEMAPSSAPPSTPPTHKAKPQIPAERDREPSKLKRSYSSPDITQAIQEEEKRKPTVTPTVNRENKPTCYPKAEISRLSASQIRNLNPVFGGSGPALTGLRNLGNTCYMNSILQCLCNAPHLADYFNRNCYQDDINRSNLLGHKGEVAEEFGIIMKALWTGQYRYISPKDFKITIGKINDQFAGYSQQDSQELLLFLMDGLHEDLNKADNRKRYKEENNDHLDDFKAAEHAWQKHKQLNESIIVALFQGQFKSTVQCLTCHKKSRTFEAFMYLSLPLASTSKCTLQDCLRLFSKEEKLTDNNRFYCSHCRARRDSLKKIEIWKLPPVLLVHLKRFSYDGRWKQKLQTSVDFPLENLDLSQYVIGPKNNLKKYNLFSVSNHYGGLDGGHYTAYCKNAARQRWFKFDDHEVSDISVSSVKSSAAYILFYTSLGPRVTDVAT
Method in brief: as §1

USP9X = USP9X (UniProt Q93008)
Method in brief: as §1

UniProt O00487 = target: UniProt O00487
Chain of UniProt O00487 (O00487 whole entry): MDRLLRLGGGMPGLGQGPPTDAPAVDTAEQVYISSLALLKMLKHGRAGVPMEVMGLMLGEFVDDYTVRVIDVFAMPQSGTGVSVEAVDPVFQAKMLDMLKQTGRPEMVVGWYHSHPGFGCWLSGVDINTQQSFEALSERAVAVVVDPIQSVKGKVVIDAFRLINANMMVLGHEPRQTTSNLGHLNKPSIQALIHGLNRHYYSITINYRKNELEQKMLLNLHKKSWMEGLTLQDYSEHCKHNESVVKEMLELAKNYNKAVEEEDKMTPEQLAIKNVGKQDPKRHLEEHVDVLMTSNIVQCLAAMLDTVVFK
Method in brief: as §1

Structure (SMILES): Cl.O=C(CCl)N1CC(c2ccc(Br)cn2)C1
- log2 ratio of Biotin-Ahx-Ub-VS probe labelling (USP42): 0.0546
- log2 ratio of Biotin-Ahx-Ub-VS probe labelling (USP46): -0.129
- log2 ratio of Biotin-Ahx-Ub-VS probe labelling (USP47): -0.944
- log2 ratio of Biotin-Ahx-Ub-VS probe labelling (USP48): -0.383
- log2 ratio of Biotin-Ahx-Ub-VS probe labelling (USP5): 0.197
- log2 ratio of Biotin-Ahx-Ub-VS probe labelling (USP54): 0.556
- log2 ratio of Biotin-Ahx-Ub-VS probe labelling (USP7): -1.29 (active)
- log2 ratio of Biotin-Ahx-Ub-VS probe labelling (USP8): -0.318
- log2 ratio of Biotin-Ahx-Ub-VS probe labelling (USP9X): -0.297
- log2 ratio of Biotin-Ahx-Ub-VS probe labelling (UniProt O00487): -0.285
